The supplement of paper PMC10849652
Of roughly 7,900 targets only a part is listed; those with a hit were picked by preference. About 0.6% of all pairs of compound and target were hits.

What was measured:
Experiment in all cases: log2 fold change, soluble protein after heating vs DMSO (PISA); higher = thermal stabilisation; K562 cells, 10 uM, 30 min; active = over 0.2 and 3.5 SD of the protein, either way, in both replicates (recomputed)
sotrastaurin = compound: CN1CCN(c2nc(C3=C(c4c[nH]c5ccccc45)C(=O)NC3=O)c3ccccc3n2)CC1 [sotrastaurin]
Summary of the method: (§1)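 K562 cells at 2×10^6 cells/mL were treated with 10 μM compound for 30 min. Aliquots were heated for 3 min across 48°C-58°C, pooled, and extracted in PBS with 0.5% NP-40 at 4°C; soluble protein was the supernatant after 21,000xg for 90 min. Soluble protein was quantified by TMTpro 16plex LC-MS/MS with channel sums equalised, and reported as log2 fold change in thermal stability against DMSO controls, with values from duplicates.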

alvocidib = compound: CN1CC[C@H](c2c(O)cc(O)c3c(=O)cc(-c4ccccc4Cl)oc23)[C@H](O)C1 [alvocidib]
Summary of the method: as §1

Tubastatin A = compound: CN1CCc2c(c3ccccc3n2Cc2ccc(C(=O)NO)cc2)C1 [Tubastatin A]
Summary of the method: as §1

[1] = compound: CNC(=O)C1=CC=CC=C1NC2=NC(=NC=C2Cl)NC3=C(C=C(C=C3)N4CCOCC4)OC
Summary of the method: as §1

defactinib = compound: CNC(=O)c1ccc(Nc2ncc(C(F)(F)F)c(NCc3nccnc3N(C)S(C)(=O)=O)n2)cc1 [defactinib]
Summary of the method: as §1

rucaparib = compound: CNCc1ccc(-c2[nH]c3cc(F)cc4c3c2CCNC4=O)cc1 [rucaparib]
Summary of the method: as §1

encorafenib = compound: COC(=O)N[C@@H](C)CNc1nccc(-c2cn(C(C)C)nc2-c2cc(Cl)cc(NS(C)(=O)=O)c2F)n1 [encorafenib]
Summary of the method: as §1

[2] = compound: COC(=O)[C@H](CCSC)NC(=O)C1=C(C=C(C=C1)NC[C@H](CS)N)C2=CC=CC=C2
Summary of the method: as §1

filanesib = compound: CON(C)C(=O)N1N=C(c2cc(F)ccc2F)S[C@@]1(CCCN)c1ccccc1 [filanesib]
Summary of the method: as §1

zotarolimus = compound: CO[C@H]1C[C@@H]2CC[C@@H](C)[C@@](O)(O2)C(=O)C(=O)N2CCCC[C@H]2C(=O)O[C@H]([C@H](C)C[C@@H]2CC[C@H](n3cnnn3)[C@H](OC)C2)CC(=O)[C@H](C)/C=C(\C)[C@@H](O)[C@@H](OC)C(=O)[C@H](C)C[C@H](C)/C=C/C=C/C=C/1C [zotarolimus]
Summary of the method: as §1

idasanutlin = compound: COc1cc(C(=O)O)ccc1NC(=O)[C@@H]1N[C@@H](CC(C)(C)C)[C@](C#N)(c2ccc(Cl)cc2F)[C@H]1c1cccc(Cl)c1F [idasanutlin]
Summary of the method: as §1

alisertib = compound: COc1cc(Nc2ncc3c(n2)-c2ccc(Cl)cc2C(c2c(F)cccc2OC)=NC3)ccc1C(=O)O [alisertib]
Summary of the method: as §1

[3] = compound: COc1cc2nc(-c3cc(F)ccc3O)nc(N[C@@H]3CNC[C@H]3C(C)(C)O)c2cc1OC
Summary of the method: as §1

gefitinib = compound: COc1cc2ncnc(Nc3ccc(F)c(Cl)c3)c2cc1OCCCN1CCOCC1 [gefitinib]
Summary of the method: as §1

[4] = compound: COc1cccc2cc(-c3nc([C@H]4CC[C@H](C(=O)O)CC4)n4ncnc(N)c34)[nH]c12
Summary of the method: as §1

lapatinib = compound: CS(=O)(=O)CCNCc1ccc(-c2ccc3ncnc(Nc4ccc(OCc5cccc(F)c5)c(Cl)c4)c3c2)o1 [lapatinib]
Summary of the method: as §1

pictilisib = compound: CS(=O)(=O)N1CCN(Cc2cc3nc(-c4cccc5[nH]ncc45)nc(N4CCOCC4)c3s2)CC1 [pictilisib]
Summary of the method: as §1

saracatinib = compound: CN1CCN(CCOc2cc(OC3CCOCC3)c3c(Nc4c(Cl)ccc5c4OCO5)ncnc3c2)CC1 [saracatinib]
Summary of the method: as §1

[5] = compound: CNc1nc(-c2ccc3c(N)n[nH]c3c2)cc(N2C[C@@H](C(=O)NC3CCCCC3)CC[C@H]2C)n1
Summary of the method: as §1

[6] = compound: COC1=CC=C(C=C1)CN2C=CC3=C2C=C(C=C3)C(=O)NO
Summary of the method: as §1

Measured: log2 fold change

MFSD1 isoform 6 (UniProt Q9H3U5)
UniProt Q9H3U5, sequence (Q9H3U5 whole entry, looked up): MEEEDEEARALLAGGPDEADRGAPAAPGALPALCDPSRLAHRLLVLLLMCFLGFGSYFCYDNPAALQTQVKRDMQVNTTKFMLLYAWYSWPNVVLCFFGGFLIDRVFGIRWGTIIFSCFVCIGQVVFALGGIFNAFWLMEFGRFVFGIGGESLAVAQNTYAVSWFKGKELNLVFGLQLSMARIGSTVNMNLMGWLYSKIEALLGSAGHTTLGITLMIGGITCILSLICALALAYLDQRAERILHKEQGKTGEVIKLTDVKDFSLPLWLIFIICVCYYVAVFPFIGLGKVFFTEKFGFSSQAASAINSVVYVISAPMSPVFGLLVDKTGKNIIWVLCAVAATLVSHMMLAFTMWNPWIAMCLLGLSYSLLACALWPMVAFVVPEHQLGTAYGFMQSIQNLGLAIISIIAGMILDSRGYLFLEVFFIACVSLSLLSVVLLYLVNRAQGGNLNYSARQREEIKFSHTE
inactive: sotrastaurin -0.041 | alvocidib 0.022 | Tubastatin A -0.039 | [1] 0.066 | defactinib 0.046 | rucaparib -0.014 | encorafenib -0.028 | [2] -0.004 | filanesib -0.123 | zotarolimus -0.108 | idasanutlin -0.01 | alisertib -0.035 | [3] 0.019 | gefitinib -0.021 | [4] 0.181 | lapatinib -0.026 | pictilisib 0.055

MBLAC1 (UniProt A4D2B0)
UniProt A4D2B0, sequence (A4D2B0 whole entry, looked up): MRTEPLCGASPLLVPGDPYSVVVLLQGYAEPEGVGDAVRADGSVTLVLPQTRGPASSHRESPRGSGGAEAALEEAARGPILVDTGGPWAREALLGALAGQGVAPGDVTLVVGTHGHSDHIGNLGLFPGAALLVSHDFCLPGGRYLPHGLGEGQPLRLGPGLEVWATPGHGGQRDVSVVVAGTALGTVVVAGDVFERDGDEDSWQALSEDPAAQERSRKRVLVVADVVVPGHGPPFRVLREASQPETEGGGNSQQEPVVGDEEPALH
inactive: saracatinib 0.164 | alvocidib 0.002 | [1] 0.049 | defactinib 0.003 | rucaparib 0.023 | [5] -0.005 | encorafenib 0.035 | [2] -0.02 | [6] 0.11 | zotarolimus 0.008 | idasanutlin 0.056 | alisertib -0.161 | [3] -0.064 | [4] 0.086 | lapatinib 0.01 | pictilisib 0.043

MAPK11 (UniProt Q15759)
UniProt Q15759, sequence (Q15759 whole entry, looked up): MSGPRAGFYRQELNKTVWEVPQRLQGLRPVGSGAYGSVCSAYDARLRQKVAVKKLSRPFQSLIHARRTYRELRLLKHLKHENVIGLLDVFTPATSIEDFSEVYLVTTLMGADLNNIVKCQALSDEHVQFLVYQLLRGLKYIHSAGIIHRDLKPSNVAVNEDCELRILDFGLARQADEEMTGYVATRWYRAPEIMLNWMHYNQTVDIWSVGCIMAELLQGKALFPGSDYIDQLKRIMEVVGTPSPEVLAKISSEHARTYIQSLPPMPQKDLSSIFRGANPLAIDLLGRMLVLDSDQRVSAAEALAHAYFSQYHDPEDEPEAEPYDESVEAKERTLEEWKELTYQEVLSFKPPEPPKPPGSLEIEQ
inactive: Tubastatin A 0.208 | [1] 0.615 | [6] -0.126 | pictilisib 0.068

LSR (UniProt M0QZL9)
inactive: sotrastaurin 0.042 | defactinib 0.065 | [2] -0.249 | filanesib 0.168

LRRCC1 (UniProt Q9C099)
UniProt Q9C099, sequence (Q9C099 whole entry, looked up): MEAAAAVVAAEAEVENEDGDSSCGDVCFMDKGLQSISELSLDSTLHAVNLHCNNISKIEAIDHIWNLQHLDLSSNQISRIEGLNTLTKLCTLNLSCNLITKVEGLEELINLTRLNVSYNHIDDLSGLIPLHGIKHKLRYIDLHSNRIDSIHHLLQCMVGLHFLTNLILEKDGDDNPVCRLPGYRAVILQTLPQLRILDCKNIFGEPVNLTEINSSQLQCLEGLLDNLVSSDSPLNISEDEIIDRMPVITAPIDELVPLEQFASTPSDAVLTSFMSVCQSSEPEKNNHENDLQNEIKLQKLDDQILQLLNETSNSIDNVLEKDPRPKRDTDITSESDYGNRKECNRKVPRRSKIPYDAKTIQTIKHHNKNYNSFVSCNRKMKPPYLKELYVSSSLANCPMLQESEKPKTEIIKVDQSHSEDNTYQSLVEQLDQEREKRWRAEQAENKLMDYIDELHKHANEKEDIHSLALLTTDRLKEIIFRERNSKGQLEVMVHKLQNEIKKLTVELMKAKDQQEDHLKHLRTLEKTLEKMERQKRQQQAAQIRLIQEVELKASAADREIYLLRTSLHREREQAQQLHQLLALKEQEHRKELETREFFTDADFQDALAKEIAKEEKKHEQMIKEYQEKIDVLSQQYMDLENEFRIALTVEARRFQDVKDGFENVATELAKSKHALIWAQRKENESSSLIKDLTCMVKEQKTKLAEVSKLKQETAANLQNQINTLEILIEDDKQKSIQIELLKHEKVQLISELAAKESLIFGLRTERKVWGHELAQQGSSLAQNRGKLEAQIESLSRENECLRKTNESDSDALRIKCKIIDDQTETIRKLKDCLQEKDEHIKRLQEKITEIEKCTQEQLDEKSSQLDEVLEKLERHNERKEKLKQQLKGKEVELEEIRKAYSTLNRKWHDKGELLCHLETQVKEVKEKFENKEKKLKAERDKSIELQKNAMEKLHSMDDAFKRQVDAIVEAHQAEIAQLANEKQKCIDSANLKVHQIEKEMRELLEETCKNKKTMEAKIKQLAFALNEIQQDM
inactive: saracatinib 0 | Tubastatin A 0.292 | [5] 0.06 | idasanutlin -0.069

MAML1 (UniProt Q92585)
UniProt Q92585, sequence (Q92585 whole entry, looked up): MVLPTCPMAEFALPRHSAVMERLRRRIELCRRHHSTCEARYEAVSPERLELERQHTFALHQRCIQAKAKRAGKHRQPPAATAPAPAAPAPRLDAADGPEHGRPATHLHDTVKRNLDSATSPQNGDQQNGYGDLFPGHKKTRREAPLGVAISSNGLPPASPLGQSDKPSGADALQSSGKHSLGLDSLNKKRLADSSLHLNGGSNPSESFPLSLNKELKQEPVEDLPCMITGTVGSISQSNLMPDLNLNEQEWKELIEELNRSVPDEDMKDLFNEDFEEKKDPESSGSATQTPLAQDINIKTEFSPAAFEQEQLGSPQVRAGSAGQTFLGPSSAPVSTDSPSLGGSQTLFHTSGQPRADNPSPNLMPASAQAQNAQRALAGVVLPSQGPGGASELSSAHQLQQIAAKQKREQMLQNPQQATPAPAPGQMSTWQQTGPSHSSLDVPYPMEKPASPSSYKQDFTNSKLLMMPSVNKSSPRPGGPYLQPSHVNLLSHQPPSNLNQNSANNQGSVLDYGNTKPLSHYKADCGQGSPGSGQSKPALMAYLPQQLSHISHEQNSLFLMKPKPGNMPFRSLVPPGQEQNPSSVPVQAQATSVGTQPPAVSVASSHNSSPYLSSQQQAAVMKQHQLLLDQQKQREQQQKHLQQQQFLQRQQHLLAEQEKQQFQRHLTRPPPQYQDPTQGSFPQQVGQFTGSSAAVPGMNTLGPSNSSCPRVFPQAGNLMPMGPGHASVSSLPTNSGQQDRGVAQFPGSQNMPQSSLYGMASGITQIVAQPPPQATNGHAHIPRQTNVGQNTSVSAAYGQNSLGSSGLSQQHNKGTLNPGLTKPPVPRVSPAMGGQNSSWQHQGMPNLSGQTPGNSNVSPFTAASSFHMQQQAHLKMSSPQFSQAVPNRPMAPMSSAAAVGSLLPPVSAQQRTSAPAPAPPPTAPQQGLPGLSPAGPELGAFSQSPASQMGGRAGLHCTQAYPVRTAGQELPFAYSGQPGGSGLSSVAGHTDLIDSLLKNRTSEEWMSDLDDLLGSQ
inactive: sotrastaurin -0.051 | alvocidib 0.062 | defactinib -0.179 | [2] -0.327 | [6] -0.065 | filanesib 0.152 | zotarolimus -0.065
active: [1] 0.644

IGFBP6 (UniProt P24592)
UniProt P24592, sequence (P24592 whole entry, looked up): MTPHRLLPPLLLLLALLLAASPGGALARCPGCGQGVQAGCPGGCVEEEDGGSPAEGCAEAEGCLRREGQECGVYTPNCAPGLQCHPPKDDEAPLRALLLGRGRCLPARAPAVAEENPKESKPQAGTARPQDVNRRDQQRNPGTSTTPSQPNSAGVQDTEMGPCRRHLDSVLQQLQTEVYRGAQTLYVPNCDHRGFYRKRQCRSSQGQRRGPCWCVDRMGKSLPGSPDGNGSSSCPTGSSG
active: zotarolimus -1.03 | idasanutlin 0.776
inactive: saracatinib 0.011 | alvocidib 0.136 | defactinib 0.144 | [5] -0.094 | [2] 0.055

MAP4K5 (UniProt Q9Y4K4)
UniProt Q9Y4K4, sequence (Q9Y4K4 whole entry, looked up): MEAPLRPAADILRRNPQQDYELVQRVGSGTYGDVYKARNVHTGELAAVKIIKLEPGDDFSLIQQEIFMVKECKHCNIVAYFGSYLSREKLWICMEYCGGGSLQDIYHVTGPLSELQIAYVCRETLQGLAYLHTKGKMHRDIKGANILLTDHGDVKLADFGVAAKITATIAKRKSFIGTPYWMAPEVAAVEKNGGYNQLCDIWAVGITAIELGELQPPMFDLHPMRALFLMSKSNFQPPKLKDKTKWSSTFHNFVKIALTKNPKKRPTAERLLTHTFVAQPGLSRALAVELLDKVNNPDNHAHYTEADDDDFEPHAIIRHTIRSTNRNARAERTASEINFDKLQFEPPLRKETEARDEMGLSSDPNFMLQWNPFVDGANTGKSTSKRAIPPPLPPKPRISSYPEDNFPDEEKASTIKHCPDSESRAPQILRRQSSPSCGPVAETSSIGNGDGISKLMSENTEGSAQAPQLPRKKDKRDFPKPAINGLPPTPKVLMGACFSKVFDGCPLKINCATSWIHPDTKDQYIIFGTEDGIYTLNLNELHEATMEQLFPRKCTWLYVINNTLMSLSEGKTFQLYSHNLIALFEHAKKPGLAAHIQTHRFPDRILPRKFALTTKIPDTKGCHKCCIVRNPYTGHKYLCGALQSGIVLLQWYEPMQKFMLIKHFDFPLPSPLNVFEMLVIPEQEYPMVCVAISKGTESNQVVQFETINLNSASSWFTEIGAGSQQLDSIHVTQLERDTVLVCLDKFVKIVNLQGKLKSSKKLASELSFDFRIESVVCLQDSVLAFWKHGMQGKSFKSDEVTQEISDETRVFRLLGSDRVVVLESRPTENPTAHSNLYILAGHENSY
inactive: alvocidib 0.072 | Tubastatin A 0.113 | [1] -0.02 | defactinib -0.02 | rucaparib -0.08 | encorafenib 0.082 | [2] -0.041 | [6] 0.01 | filanesib -0.083 | zotarolimus 0.021 | idasanutlin 0.067 | alisertib 0.134 | [3] 0.224 | gefitinib -0.011 | [4] 0.011 | lapatinib 0.15 | pictilisib 0.012
